Results filed as inconclusive are left out. Activity calls are given as the source filed them. Unless noted, calls follow the shape of the dose curve; as a rule, active = well fitted curve in the direction sought with a large enough effect in the repeat runs; inconclusive = weak or mixed curves; inactive = no such curve, though single readings can be large; an effect the other way counts as inactive or inconclusive.
Assays:
[1] = qHTS assay to identify small molecule agonists of the vitamin D receptor (VDR) signaling pathway - cell viability counter screen (AID 743224); also: % is scaled to controls: 0 for no effect and ±100 for the full control effect; nearly all actives have a fitted effect of over 50% in size
How it was run: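 VDR-bla cells, 4 h after plating, exposed to compounds for 16 h at 37C; viability then read in the same wells as CellTiter-Glo luminescence after 30 min at room temperature, following the bla FRET read.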

[2] = qHTS assay to identify small molecule antagonists of the vitamin D receptor (VDR) signaling pathway - cell viability counter screen (AID 743225); also: % is scaled to controls: 0 for no effect and ±100 for the full control effect; nearly all actives have a fitted effect of over 50% in size
How it was run: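 Viability counter screen run in the same wells as the beta-lactamase reporter assay: HEK 293T VDR-UAS-bla cells, 16 h compound exposure at 37C with 3 nM (final) 1-alpha,25-dihydroxyvitamin D3. CellTiter-Glo luminescence, 30 min, room temperature.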

[3] = qHTS assay to identify small molecule agonists of the NFkB signaling pathway - cell viability counter screen (AID 1159515; calls by dose curve; also: % is scaled to controls: 0 for no effect and ±100 for the full control effect; nearly all actives have a fitted effect of over 55% in size)
How it was run: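 NFkB-bla ME-180 cells, 2,000/well, plated overnight at 37 C; compound added for 5 hr at 37 C. Viability read in the same wells as the bla reporter, by CellTiter-Glo luminescence after 30 min at room temperature.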

[4] = qHTS assay to identify small molecule agonists of the endoplasmic reticulum stress response signaling pathway - cell viability counter screen (AID 1159517; calls by dose curve;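 also: HeLa cells carrying an ER stress response element beta-lactamase reporter; % is scaled to controls: 0 for no effect and ±100 for the full control effect; nearly all actives have a fitted effect of over 50% in size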)
How it was run: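 Cells, HeLa ESRE-bla; density, 1,500/well; dosing, 5 hr at 37 C, 5% CO2; readout, CellTiter-Glo luminescence after 30 min RT.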

[5] = qHTS assay to identify small molecule antagonists of the retinoid-related orphan receptor gamma (ROR-gamma) signaling pathway - cell viability counter screen (AID 1159520); also: % is scaled to controls: 0 for no effect and ±100 for the full control effect; nearly all actives have a fitted effect of over 50% in size
How it was run: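 Cytotoxicity was read from cellular ATP (CellTiter-Glo luminescence) after 16 hr at 37 C with 1 uM doxycycline induction. The inducer was added 2 hr after compound transfer to Tet-on ROR gamma CHO cells.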

[6] = biological target: Nuclear receptor ROR-gamma (Homo sapiens) (UniProt P51449); experiment: qHTS assay to identify small molecule antagonists of the retinoid-related orphan receptor gamma (ROR-gamma) signaling pathway (AID 1159521)
How it was run: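 Luminescence readout (ONE-Glo, 30 min RT) after 16 h doxycycline induction; loss of signal scored as antagonism. CHO cells with TET-inducible RORγ and RORE-LUC reporter; compounds added 2 h before 1 uM final doxycycline.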

[7] = qHTS assay to identify small molecule agonists of the AP-1 signaling pathway - cell viability counter screen (AID 1159525; calls by dose curve; also: nearly all actives have a fitted effect of over 55% in size)
How it was run: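 Luminescent ATP readout (Cell Titer Glo, 30 min RT), normalised to DMSO and tetra n-octyl ammonium bromide controls. Cells were ME-180 AP-1-bla in 0.5% dialyzed FBS Opti-MEM, with a 5 h, 37 °C compound exposure.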

[8] = qHTS assay to identify small molecule agonists of the AP-1 signaling pathway (AID 1159526; calls by dose curve; also: potency is read from the fitted curve at half-maximal effect)
[9] = biological target: Retinoic acid receptor RXR-alpha (Homo sapiens) (UniProt P19793); experiment: qHTS assay to identify small molecule agonists of the RXR signaling pathway (AID 1159527; calls by dose curve; also: nearly all actives have a fitted effect of over 35% in size; also: potency is read from the fitted curve at half-maximal effect)
How it was run: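 Agonist mode; 9-cis retinoic acid positive control. HEK 293T UAS-bla reporter cells, 2% charcoal-stripped FBS, 16 hr compound exposure at 37 C/5% CO2. LiveBLAzer B/G FRET substrate 2 hr RT; ex 405, em 460/530 nm.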

[10] = qHTS assay to identify small molecule agonists of the RXR signaling pathway - cell viability counter screen (AID 1159529)
How it was run: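 Luminescence from CellTiter-Glo (30 min, RT) measured viability in the same wells as the beta-lactamase reporter readout. Cells: GeneBLAzer RXR-alpha HEK 293T, 2% charcoal-stripped FBS. Compound exposure 16 hr, 37 C.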

[11] = qHTS assay to identify small molecule antagonists of the retinoid acid receptor (RAR) signaling pathway - cell viability counter screen (AID 1159551); also: % is scaled to controls: 0 for no effect and ±100 for the full control effect; nearly all actives have a fitted effect of over 35% in size
How it was run: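 C3RL4 RARE-luciferase cells, 1,000/well, incubated overnight, then dosed with compound plus 1 uM retinol (final). After 6 hr at 37 C, viability read by CellTiter-Glo ATP luminescence following 30 min at room temperature.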

[12] = qHTS assay to identify small molecule antagonists of the retinoic acid receptor (RAR) signaling pathway (AID 1159552)
How it was run: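 Luminescence from a RARE luciferase reporter in C3RL4 cells served as read-out. Cells received compounds together with 1 uM final retinol and incubated 6 hr at 37 C before detection reagent was added for 30 min at room temperature.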

[13] = qHTS assay to identify small molecule agonists of the retinoic acid receptor (RAR) signaling pathway (AID 1159553); conditions: C3RL4 RARE luciferase reporter, agonist, 6 h; activation: at 73.3 µM (top of the series) unless noted; also: potency is read from the fitted curve at half-maximal effect
How it was run: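 C3RL4 RARE-luciferase cells were seeded at 1,000/well and grown overnight at 37 C, then exposed to compounds for 6 hr at 37 C, 5% CO2. Luciferase reagent was added and luminescence was read after 30 min at room temperature.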

[14] = qHTS assay to identify small molecule antagonists of the estrogen related receptor (ERR) signaling pathway - cell viability counter screen (AID 1224818); also: % is scaled to controls: 0 for no effect and ±100 for the full control effect
How it was run: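 ERR cells, 2,000 per well, compound added after 6 h and incubated 17.5 h at 37 C. Viability read by CellTiter-Fluor fluorescence after a further 30 min at 37 C.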

[15] = qHTS assay to identify small molecule antagonists of the estrogen related receptor (ERR) signaling pathway (AID 1224819)
How it was run: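 ERR reporter cell line (NTP) plated at 2,000 cells/well, settled 6 h at 37C/5% CO2, then exposed to LOPAC compounds for 18 h at 37C. One-Glo luciferase luminescence read after 30 min at room temperature.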

[16] = qHTS assay to identify small molecule agonists of the estrogen related receptor (ERR) signaling pathway (AID 1224820); also: % is scaled to controls: 0 for no effect and ±100 for the full control effect
How it was run: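 ERR reporter cells (NTP line) plated 2,000/well, incubated 6 h at 37 C/5% CO2, then pinned with compounds in DMSO and held 18 h at 37 C. One-Glo added; luminescence read after 30 min at room temperature.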

[17] = tested on: estrogen-related receptor alpha (ERRalpha) with PGC-1alpha coactivator, human; experiment: qHTS assay to identify small molecule antagonists of the estrogen related receptor signaling pathway with the pleiotropic PPARgamma coactivator (PGC) (AID 1224821; calls by dose curve)
How it was run: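 Cells engineered for PGC/ERR signalling (line from NTP) were plated 6 h at 37 C/5% CO2, then exposed to DMSO-dissolved compound for 18 h at 37 C. Luciferase activity was read by One-Glo luminescence after 30 min at room temperature.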

[18] = qHTS assay to identify small molecule antagonists of the estrogen related receptor signaling pathway with the pleiotropic PPARgamma coactivator (PGC) cell viability counter screen (AID 1224822; also: % is scaled to controls: 0 for no effect and ±100 for the full control effect)
How it was run: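 PGC/ERR cells rested 6 h, then compound-treated 17.5 h at 37 C. CellTiter-Fluor added for 30 min at 37 C, viability measured by fluorescence intensity.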

[19] = qHTS assay to identify small molecule agonists of the estrogen related receptor signaling pathway with the pleiotropic PPARgamma coactivator (PGC) (AID 1224823); also: % is scaled to controls: 0 for no effect and ±100 for the full control effect
How it was run: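 PGC/ERR reporter cells were seeded, rested 6 h at 37 C/5% CO2, then exposed to compounds in DMSO by pin transfer for 18 h at 37 C. Luciferase activity was read as luminescence after One-Glo reagent and 30 min at room temperature.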

Retinoic acid receptor RXR-alpha (Homo sapiens), sequence (P19793 whole entry, looked up): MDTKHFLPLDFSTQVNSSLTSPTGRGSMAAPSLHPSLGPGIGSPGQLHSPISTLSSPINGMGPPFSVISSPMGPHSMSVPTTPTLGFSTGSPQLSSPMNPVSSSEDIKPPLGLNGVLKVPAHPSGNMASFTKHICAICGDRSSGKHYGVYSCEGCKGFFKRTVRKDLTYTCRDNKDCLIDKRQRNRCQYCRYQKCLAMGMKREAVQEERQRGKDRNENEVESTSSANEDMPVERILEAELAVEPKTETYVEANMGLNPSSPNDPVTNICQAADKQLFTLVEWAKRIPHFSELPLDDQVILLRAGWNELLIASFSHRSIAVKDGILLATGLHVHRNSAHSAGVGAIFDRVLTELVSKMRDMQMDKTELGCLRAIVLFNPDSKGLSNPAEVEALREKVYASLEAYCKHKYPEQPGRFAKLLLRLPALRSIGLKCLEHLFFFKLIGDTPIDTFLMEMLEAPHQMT

CCCCC(CC)COC(=O)CCCCC(=O)OCc1ccccc1 (stereo not drawn)
inactive: Potency [1] | Potency [2] | Potency [3] | Potency [4] | Potency [5] | Potency [6] | Potency [7] | Potency [8] | Potency [9] | Potency [10] | Potency [11] | Potency [12] | Potency [13]

COc1ccc(NC(=O)CC(C)=O)cc1
inactive: Potency [1] | Potency [2] | Potency [3] | Potency [4] | Potency [5] | Potency [6] | Potency [7] | Potency [8] | Potency [9] | Potency [10] | Potency [11] | Potency [12]

Nc1nc2c(ncn2COCCO)c(=O)[nH]1
inactive: Potency [3] | Potency [4] | Potency [5] | Potency [6] | Potency [7] | Potency [8] | Potency [9] | Potency [10] | Potency [11] | Potency [12] | Potency [13] | outcome [14] | Potency [15] | outcome [16] | Potency [17] | Potency [18] | outcome [19]

CC1(C)CCC[C@]2(C)[C@H]3CCO[C@]3(C)CC[C@@H]12
inactive: Potency [1] | Potency [2] | Potency [3] | Potency [4] | Potency [5] | Potency [6] | Potency [7] | Potency [8] | Potency [9] | Potency [10] | Potency [11] | Potency [12] | Potency [13]

NC[C@H]1O[C@H](O[C@H]2[C@H](O[C@@H]3O[C@H](CO)[C@@H](O)[C@H]3O)C(O)[C@H](N)C[C@@H]2N)[C@H](N)[C@@H](O)[C@@H]1O (stereo partly drawn)
inactive: activity change, negative = cytotoxicity [1] -1.26% [at 13.2 µM] | viability change, negative = cytotoxic [2] -0.622% [at 6.95 µM] | activity, negative = cytotoxic [3] 0.788% [at 6.95 µM] | activity change, negative = cytotoxicity [4] -1.85% [at 6.95 µM] | activity, negative = cytotoxicity [5] 4.86% [at 8.39 µM] | activity change, negative = inhibition [6] 9.94% [at 8.39 µM] | viability change, negative = cytotoxic [7] 9.44% [at 6.97 µM] | activation [8] -3.58% [at 6.97 µM] | activation [9] 5.85% [at 6.98 µM] | activity change, negative = cytotoxicity [10] 3% [at 6.97 µM] | activity change, negative = cytotoxicity [11] -0.449% [at 8.39 µM] | activity, negative = inhibition [12] -17.9% [at 8.39 µM] | activation [13] -3.22% [at 8.36 µM]

CCOC(=O)NNc1ccc(N(CC)CC(C)O)nn1 (stereo not drawn)
inactive: Potency [1] | Potency [2] | Potency [3] | Potency [4] | Potency [5] | Potency [6] | Potency [7] | Potency [8] | Potency [9] | Potency [10] | Potency [11] | Potency [12] | Potency [13]

CCC(COC(=O)CCS)(COC(=O)CCS)COC(=O)CCS
inactive: Potency [1] | Potency [2] | Potency [3] | Potency [4] | Potency [5] | Potency [6] | Potency [7] | Potency [8] | Potency [9] | Potency [10] | Potency [11]

C1CCC(SSC2CCCCC2)CC1
inactive: Potency [1] | Potency [2] | Potency [3] | Potency [4] | Potency [5] | Potency [6] | Potency [7] | Potency [8] | Potency [9] | Potency [10] | Potency [11] | Potency [12] | Potency [13]

Cc1c(C)c2c(c(C)c1O)CC[C@@](C)(CCC[C@H](C)CCC[C@H](C)CCCC(C)C)O2
inactive: Potency [1] | Potency [2] | Potency [3] | Potency [4] | Potency [5] | Potency [6] | Potency [7] | Potency [8] | Potency [9] | Potency [10] | Potency [11] | Potency [13]

CCCCCCCCCCCC(=O)OCC(C)OC(=O)CCCCC(=O)O (stereo not drawn)
inactive: Potency [1] | Potency [2] | Potency [3] | Potency [4] | Potency [5] | Potency [6] | Potency [7] | Potency [8] | Potency [9] | Potency [10] | Potency [11] | Potency [12] | Potency [13]

O=c1oc2cc(O)ccc2c2oc3cc(O)ccc3c12
active: Potency [13] 52.2 µM
inactive: Potency [1] | Potency [2] | Potency [3] | Potency [4] | Potency [5] | Potency [6] | Potency [7] | Potency [8] | Potency [10] | Potency [11] | Potency [12]

O=S(=O)(O)c1ccccc1/C=C/c1ccc(-c2ccc(/C=C/c3ccccc3S(=O)(=O)O)cc2)cc1
inactive: Potency [1] | Potency [2] | Potency [3] | Potency [4] | Potency [5] | Potency [6] | Potency [7] | Potency [10] | Potency [11] | Potency [12] | Potency [13]
active: Potency [8] 31.3 µM | Potency [9] 35.2 µM

CNc1ccc([N+](=O)[O-])cc1
inactive: Potency [1] | Potency [2] | Potency [3] | Potency [4] | Potency [5] | Potency [6] | Potency [7] | Potency [8] | Potency [9] | Potency [11] | Potency [12]

Cc1ccc(C(C)C)cc2c(C)ccc1-2
inactive: Potency [1] | Potency [2] | Potency [3] | Potency [4] | Potency [5] | Potency [6] | Potency [7] | Potency [8] | Potency [9] | Potency [10] | Potency [11] | Potency [12] | Potency [13]

CC(=O)OCC=C(C)C
inactive: Potency [1] | Potency [2] | Potency [3] | Potency [4] | Potency [5] | Potency [6] | Potency [7] | Potency [8] | Potency [9] | Potency [10] | Potency [11] | Potency [12] | Potency [13]

Cc1nc(-c2ccc(Cl)cc2)oc1COC(C)(C)C(=O)O
inactive: Potency [1] | Potency [2] | Potency [3] | Potency [4] | Potency [5] | Potency [6] | Potency [7] | Potency [8] | Potency [9] | Potency [10] | Potency [11]
